# Experiments:
# Assay in all cases: DAPPL (digital affinity profiling via proximity ligation, sequencing); 10 mM Tris-HCl pH 7.5, 50 mM NaCl, 1 mM DTT, 4% glycerol, room temperature, 30 min; GST-TFs on glutathione beads, 16-mer random dsDNA library, 0.1% formaldehyde crosslink after washing; high values mean tight binding
# FLI1 = biological target: T1, FLI1 (Homo sapiens, UniProt Q01543 1-452); settings: protein: recombinant; tags: N-terminal GST; dsDNA, one strand shown
# T1 sequence: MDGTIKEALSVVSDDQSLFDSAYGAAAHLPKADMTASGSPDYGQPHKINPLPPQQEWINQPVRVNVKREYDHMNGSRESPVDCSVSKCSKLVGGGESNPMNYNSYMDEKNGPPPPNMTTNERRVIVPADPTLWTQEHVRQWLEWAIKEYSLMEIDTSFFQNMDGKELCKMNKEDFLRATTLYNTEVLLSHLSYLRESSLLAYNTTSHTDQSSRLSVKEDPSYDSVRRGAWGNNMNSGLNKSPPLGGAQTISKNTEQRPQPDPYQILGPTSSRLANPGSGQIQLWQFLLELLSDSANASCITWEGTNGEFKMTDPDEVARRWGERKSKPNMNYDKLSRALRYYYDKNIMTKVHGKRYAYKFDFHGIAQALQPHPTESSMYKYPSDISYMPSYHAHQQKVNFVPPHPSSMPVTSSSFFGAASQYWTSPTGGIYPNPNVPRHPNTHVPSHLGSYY
# Outline: (§1)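 Binding signal is each hexamer's read frequency for a factor divided by its frequency in the tag-only sample. The factors were GST-fused human transcription factors from yeast, captured on glutathione beads, DNA-barcoded and pooled with that sample. Pools were incubated with 200 nmole of a random double-stranded 16-mer DNA library in Tris/NaCl/DTT/glycerol buffer at room temperature for 30 min, then washed, crosslinked with 0.1% formaldehyde, proximity-ligated with BsaI/T4 ligase (1 h, 37 °C), PCR-amplified and sequenced on an Illumina NextSeq500.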
# ELK1 = biological target: T2, ELK1 (Homo sapiens, UniProt P19419 1-428); settings: protein: recombinant; tags: N-terminal GST; dsDNA, one strand shown
# T2 sequence: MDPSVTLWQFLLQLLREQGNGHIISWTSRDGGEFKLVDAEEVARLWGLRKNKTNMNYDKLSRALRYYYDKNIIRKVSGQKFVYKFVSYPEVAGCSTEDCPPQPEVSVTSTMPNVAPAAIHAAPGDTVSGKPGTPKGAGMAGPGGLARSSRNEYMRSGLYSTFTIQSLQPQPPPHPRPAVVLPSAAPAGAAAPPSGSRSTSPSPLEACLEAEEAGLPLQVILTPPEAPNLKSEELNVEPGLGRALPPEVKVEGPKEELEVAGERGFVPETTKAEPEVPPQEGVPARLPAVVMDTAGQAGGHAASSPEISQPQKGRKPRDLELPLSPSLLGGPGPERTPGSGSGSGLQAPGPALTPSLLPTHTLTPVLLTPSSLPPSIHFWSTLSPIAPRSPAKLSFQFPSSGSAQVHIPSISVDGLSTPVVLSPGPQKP
# Outline: as §1
# GABPA = biological target: T3, GABPA (Homo sapiens, UniProt Q06546 1-454); settings: protein: recombinant; tags: N-terminal GST; dsDNA, one strand shown
# T3 sequence: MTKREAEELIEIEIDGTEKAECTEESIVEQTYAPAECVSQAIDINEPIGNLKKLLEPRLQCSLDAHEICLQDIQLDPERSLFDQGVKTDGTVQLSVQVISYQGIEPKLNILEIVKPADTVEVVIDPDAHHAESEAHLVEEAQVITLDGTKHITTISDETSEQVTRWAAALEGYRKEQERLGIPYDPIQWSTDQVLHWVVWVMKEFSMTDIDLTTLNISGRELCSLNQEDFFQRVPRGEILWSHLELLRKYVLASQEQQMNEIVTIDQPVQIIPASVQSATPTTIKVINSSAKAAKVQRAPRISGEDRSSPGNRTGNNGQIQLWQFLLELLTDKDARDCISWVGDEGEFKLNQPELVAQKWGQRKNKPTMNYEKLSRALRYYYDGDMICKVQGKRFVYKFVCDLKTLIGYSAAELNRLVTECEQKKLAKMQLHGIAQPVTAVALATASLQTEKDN
# Outline: as §1
# ERG = biological target: T4, ERG (Homo sapiens, UniProt P11308 1-479); settings: protein: recombinant; tags: N-terminal GST; dsDNA, one strand shown
# T4 sequence: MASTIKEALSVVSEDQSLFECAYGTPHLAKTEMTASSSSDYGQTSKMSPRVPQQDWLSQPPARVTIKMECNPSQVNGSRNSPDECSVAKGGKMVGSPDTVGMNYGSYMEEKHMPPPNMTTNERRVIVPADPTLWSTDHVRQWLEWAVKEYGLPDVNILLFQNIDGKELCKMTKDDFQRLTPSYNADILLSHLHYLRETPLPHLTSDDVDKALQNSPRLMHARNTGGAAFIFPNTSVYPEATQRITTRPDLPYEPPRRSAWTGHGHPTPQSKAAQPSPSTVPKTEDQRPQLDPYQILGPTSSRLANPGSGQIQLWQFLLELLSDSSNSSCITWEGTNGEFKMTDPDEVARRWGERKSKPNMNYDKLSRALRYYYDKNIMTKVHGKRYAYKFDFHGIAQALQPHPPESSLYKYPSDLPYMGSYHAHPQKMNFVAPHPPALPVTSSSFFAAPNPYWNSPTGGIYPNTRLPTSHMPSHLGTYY
# Outline: as §1
# ELF1 = ELF1 (Homo sapiens, UniProt P32519 1-619); settings: protein: recombinant; tags: N-terminal GST; dsDNA, one strand shown
# Outline: as §1
# EHF = biological target: T5, EHF (Homo sapiens, UniProt Q9NZC4 1-300); settings: protein: recombinant; tags: N-terminal GST; dsDNA, one strand shown
# T5 sequence: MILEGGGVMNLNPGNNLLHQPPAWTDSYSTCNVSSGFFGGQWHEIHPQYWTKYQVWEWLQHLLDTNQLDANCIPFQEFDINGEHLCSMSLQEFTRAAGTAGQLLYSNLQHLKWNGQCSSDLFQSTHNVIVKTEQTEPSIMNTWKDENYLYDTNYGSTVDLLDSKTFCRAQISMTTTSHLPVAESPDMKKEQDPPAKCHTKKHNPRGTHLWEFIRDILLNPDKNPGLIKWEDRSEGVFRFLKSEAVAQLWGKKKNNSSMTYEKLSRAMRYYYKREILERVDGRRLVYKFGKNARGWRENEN
# Outline: as §1
# SPI1 = SPI1 (Homo sapiens, UniProt P17947 1-270); settings: protein: recombinant; tags: N-terminal GST; dsDNA, one strand shown
# Outline: as §1
# SPIB = SPIB (Homo sapiens, UniProt Q01892 1-262); settings: protein: recombinant; tags: N-terminal GST; dsDNA, one strand shown
# Outline: as §1
# ELK3 = biological target: T6, ELK3 (Homo sapiens, UniProt P41970 1-407); settings: protein: recombinant; tags: N-terminal GST; dsDNA, one strand shown
# T6 sequence: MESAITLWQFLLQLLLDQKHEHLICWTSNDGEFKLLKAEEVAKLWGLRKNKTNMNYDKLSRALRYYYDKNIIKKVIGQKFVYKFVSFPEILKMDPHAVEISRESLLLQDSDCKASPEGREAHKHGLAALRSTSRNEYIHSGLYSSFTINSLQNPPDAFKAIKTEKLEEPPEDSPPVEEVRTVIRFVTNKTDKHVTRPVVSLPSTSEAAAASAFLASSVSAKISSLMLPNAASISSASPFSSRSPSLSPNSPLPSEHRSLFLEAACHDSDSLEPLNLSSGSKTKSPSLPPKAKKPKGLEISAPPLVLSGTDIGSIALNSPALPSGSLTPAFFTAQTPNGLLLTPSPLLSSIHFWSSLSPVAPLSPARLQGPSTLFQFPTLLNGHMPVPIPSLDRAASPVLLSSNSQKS
# Outline: as §1
# FEV = biological target: T7, FEV (Homo sapiens, UniProt Q99581 1-238); settings: protein: recombinant; tags: N-terminal GST; dsDNA, one strand shown
# T7 sequence: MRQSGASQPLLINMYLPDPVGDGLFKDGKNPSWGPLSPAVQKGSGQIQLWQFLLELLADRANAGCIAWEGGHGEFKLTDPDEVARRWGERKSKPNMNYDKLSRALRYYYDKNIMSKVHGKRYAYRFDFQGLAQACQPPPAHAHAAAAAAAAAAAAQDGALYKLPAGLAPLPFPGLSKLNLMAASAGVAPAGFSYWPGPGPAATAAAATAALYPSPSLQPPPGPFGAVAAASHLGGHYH
# Outline: as §1
# ETV5 = ETV5 (Homo sapiens, UniProt P41161 1-510); settings: protein: recombinant; tags: N-terminal GST; dsDNA, one strand shown
# Outline: as §1
# HSF1 = HSF1 (Homo sapiens, UniProt Q00613 1-529); settings: protein: recombinant; tags: N-terminal GST; chain copies: 3; dsDNA, one strand shown
# Outline: as §1
# SPIC = biological target: T8, SPIC (Homo sapiens, UniProt Q8N5J4 1-248); settings: protein: recombinant; tags: N-terminal GST; dsDNA, one strand shown
# T8 sequence: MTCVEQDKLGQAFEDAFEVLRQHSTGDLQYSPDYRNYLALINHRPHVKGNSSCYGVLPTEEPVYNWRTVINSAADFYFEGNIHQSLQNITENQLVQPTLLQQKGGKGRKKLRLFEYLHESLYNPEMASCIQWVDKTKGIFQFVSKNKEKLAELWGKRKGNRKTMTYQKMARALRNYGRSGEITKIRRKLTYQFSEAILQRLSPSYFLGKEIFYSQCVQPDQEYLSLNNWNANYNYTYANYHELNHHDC
# Outline: as §1
# ELF4 = ELF4 (Homo sapiens, UniProt Q99607 1-663); settings: protein: recombinant; tags: N-terminal GST; dsDNA, one strand shown
# Outline: as §1
# ELK4 = biological target: T9, ELK4 (Homo sapiens, UniProt P28324-2 1-405); settings: protein: recombinant; tags: N-terminal GST; dsDNA, one strand shown
# T9 sequence: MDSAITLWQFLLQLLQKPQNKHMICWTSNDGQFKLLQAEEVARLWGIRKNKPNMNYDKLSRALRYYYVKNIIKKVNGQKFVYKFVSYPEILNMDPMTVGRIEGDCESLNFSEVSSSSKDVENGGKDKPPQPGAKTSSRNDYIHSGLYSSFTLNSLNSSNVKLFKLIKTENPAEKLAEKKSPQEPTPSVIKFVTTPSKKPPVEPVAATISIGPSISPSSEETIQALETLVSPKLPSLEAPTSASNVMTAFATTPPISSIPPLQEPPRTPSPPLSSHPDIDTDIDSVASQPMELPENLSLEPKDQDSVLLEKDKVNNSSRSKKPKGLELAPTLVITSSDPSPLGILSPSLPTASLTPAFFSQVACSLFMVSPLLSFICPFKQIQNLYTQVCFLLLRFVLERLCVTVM
# Outline: as §1
# ETV2 = biological target: T10, ETV2 (Homo sapiens, UniProt O00321 1-342); settings: protein: recombinant; tags: N-terminal GST; dsDNA, one strand shown
# T10 sequence: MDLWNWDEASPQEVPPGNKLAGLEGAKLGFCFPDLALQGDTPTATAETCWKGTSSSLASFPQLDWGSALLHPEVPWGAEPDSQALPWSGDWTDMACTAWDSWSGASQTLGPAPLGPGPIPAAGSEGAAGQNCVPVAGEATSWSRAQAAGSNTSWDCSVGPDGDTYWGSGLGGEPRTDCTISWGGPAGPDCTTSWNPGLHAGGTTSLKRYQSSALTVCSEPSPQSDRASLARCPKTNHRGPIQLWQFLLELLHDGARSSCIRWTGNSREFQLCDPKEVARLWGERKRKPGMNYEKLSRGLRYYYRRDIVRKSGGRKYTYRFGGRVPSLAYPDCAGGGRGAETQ
# Outline: as §1
# ELF3 = biological target: T11, ELF3 (Homo sapiens, UniProt P78545 1-371); settings: protein: recombinant; tags: N-terminal GST; dsDNA, one strand shown
# T11 sequence: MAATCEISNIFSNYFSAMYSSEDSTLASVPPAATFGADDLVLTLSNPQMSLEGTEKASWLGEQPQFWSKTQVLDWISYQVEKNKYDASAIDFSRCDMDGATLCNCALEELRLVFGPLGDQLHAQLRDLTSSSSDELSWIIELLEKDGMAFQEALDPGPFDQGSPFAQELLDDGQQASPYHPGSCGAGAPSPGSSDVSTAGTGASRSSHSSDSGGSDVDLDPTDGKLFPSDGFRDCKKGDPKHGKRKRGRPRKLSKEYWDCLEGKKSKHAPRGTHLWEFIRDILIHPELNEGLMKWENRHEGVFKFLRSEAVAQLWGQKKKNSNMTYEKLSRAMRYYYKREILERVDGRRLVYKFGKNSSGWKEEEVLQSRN
# Outline: as §1
# CRX = CRX (Homo sapiens, UniProt O43186 1-299); settings: protein: recombinant; tags: N-terminal GST; dsDNA, one strand shown
# Outline: as §1
# ETV1 = ETV1 (Homo sapiens, UniProt P50549 1-477); settings: protein: recombinant; tags: N-terminal GST; dsDNA, one strand shown
# Outline: as §1
# Sequence of HSF1 (Q00613 whole entry): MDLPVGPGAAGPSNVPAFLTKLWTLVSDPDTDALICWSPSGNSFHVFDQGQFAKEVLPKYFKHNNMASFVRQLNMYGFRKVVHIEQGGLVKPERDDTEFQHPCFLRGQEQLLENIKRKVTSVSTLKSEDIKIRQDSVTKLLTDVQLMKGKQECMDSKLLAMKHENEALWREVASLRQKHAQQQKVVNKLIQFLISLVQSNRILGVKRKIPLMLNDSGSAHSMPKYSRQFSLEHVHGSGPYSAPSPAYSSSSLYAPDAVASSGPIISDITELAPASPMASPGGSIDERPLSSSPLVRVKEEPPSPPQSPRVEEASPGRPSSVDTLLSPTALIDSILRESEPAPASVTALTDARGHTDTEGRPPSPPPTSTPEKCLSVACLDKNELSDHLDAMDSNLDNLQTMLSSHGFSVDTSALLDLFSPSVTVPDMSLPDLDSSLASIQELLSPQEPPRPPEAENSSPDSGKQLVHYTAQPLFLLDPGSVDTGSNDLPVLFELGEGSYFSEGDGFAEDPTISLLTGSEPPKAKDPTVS
# Sequence of SPIB (Q01892 whole entry): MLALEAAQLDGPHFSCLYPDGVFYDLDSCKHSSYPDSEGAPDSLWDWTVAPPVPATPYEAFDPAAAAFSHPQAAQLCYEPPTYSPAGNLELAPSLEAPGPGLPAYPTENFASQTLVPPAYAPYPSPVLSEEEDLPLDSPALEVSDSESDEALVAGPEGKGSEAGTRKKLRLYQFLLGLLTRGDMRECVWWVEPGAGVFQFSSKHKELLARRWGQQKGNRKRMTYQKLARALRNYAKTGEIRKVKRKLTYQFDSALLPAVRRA
# Sequence of ETV1 (P50549 whole entry): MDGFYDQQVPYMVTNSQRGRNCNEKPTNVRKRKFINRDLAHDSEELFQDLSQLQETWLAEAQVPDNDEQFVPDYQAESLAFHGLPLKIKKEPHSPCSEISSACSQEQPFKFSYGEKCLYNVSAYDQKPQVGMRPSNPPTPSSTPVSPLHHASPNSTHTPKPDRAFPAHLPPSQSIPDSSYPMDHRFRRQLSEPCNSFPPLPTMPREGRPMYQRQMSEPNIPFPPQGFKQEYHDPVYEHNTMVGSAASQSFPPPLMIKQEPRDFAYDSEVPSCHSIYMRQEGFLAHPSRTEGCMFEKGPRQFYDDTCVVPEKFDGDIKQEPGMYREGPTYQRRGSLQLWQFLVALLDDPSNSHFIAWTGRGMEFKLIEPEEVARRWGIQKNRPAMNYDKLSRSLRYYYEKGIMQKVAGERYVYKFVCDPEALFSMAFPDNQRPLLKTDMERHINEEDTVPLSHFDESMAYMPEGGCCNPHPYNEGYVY
# Sequence of ELF4 (Q99607 whole entry): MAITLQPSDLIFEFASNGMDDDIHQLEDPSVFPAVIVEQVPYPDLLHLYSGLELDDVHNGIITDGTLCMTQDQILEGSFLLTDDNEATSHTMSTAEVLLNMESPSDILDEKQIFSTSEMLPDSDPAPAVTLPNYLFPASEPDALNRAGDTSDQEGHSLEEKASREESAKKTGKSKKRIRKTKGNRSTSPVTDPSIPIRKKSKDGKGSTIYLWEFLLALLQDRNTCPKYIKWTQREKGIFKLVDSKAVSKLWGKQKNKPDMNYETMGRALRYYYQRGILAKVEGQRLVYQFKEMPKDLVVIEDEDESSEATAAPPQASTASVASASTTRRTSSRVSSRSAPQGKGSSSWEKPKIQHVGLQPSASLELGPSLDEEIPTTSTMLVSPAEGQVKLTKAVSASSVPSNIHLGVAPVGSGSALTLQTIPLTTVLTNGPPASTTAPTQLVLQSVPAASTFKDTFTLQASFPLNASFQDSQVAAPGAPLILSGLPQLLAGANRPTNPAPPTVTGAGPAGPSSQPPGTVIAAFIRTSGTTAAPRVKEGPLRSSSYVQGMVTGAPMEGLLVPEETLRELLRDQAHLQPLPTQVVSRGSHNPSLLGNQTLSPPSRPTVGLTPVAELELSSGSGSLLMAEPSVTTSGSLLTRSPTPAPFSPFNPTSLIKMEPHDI
# Sequence of CRX (O43186 whole entry): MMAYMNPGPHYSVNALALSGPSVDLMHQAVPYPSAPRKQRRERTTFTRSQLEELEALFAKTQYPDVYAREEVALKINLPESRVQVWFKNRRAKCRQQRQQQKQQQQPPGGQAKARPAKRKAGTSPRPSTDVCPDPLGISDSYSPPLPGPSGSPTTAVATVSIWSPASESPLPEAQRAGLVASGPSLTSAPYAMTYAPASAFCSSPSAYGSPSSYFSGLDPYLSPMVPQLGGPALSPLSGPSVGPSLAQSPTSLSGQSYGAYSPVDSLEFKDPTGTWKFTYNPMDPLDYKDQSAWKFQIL
# Sequence of ELF1 (P32519 whole entry): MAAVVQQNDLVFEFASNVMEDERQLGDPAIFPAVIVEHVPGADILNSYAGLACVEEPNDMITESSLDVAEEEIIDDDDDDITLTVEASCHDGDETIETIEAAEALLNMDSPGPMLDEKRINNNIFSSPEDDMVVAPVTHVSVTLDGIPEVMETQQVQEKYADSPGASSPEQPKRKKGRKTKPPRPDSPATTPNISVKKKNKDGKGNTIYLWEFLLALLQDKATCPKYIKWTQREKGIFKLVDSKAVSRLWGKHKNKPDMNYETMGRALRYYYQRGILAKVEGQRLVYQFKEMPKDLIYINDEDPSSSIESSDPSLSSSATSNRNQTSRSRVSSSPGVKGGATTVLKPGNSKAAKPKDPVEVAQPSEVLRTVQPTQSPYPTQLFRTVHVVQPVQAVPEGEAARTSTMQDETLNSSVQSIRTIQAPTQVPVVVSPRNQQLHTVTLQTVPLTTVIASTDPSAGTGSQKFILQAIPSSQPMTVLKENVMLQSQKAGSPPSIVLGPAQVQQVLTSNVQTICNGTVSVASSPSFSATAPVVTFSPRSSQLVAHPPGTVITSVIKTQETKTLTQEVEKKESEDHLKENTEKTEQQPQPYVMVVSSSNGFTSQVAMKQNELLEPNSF
# Sequence of ETV5 (P41161 whole entry): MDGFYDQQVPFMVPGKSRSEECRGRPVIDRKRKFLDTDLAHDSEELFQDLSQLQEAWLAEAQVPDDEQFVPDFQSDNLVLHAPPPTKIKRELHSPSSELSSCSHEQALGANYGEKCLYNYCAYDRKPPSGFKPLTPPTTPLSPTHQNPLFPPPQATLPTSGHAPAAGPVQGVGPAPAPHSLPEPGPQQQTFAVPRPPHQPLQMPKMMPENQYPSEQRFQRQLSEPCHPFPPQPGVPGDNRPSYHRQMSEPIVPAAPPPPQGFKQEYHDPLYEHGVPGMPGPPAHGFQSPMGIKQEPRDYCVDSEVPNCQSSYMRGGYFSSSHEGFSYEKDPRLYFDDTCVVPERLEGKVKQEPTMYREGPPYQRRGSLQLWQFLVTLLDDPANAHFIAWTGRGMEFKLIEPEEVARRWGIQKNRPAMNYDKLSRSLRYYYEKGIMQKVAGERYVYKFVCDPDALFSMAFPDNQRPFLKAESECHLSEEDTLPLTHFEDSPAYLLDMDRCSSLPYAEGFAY
sequence,measurement,setting,value
CCGTAA,binding signal,FLI1,"1.09 fold enrichment (6-mer frequency, TF over GST control)"
same,binding signal,ELK1,"1.1 fold enrichment (6-mer frequency, TF over GST control)"
same,binding signal,GABPA,"1.1 fold enrichment (6-mer frequency, TF over GST control)"
same,binding signal,ERG,"1.14 fold enrichment (6-mer frequency, TF over GST control)"
same,binding signal,ELF1,"1.09 fold enrichment (6-mer frequency, TF over GST control)"
same,binding signal,EHF,"1.17 fold enrichment (6-mer frequency, TF over GST control)"
same,binding signal,SPI1,"1.13 fold enrichment (6-mer frequency, TF over GST control)"
same,binding signal,SPIB,"1.06 fold enrichment (6-mer frequency, TF over GST control)"
same,binding signal,ELK3,"1.14 fold enrichment (6-mer frequency, TF over GST control)"
same,binding signal,FEV,"1.07 fold enrichment (6-mer frequency, TF over GST control)"
same,binding signal,ETV5,"1.06 fold enrichment (6-mer frequency, TF over GST control)"
same,binding signal,HSF1,"1.09 fold enrichment (6-mer frequency, TF over GST control)"
same,binding signal,SPIC,"1.03 fold enrichment (6-mer frequency, TF over GST control)"
same,binding signal,ELF4,"1.14 fold enrichment (6-mer frequency, TF over GST control)"
same,binding signal,ELK4,"1.15 fold enrichment (6-mer frequency, TF over GST control)"
same,binding signal,ETV2,"1.2 fold enrichment (6-mer frequency, TF over GST control)"
same,binding signal,ELF3,"1.1 fold enrichment (6-mer frequency, TF over GST control)"
same,binding signal,CRX,"1.27 fold enrichment (6-mer frequency, TF over GST control)"
same,binding signal,ETV1,"1.05 fold enrichment (6-mer frequency, TF over GST control)"
